# LYPLA2 inh = LYPLA2 (human) inhibition in PME1 counter-screen; recombinant LYPLA2, FP-Rh probe fluorescence polarization; inhibition, % at 5.9 µM; actives 0.38% (n = 320,000); AID 2177;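 active means inhibition above the screen-wide mean plus 3 SD, limit set per campaign, cut at about 26% in these data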
# Rin1-Abl PPI inh = inhibitors of human Rin1-Abl protein interaction | P00519+Q13671 | TR-FRET Rin1/Abl binding, biochemical | inhibition, % at 7.35 µM | actives 0.4% (n = 360,000) | AID 588664; in the data active means inhibition above about 5%, passing the limit was not always enough
# LYPLA1 inh = LYPLA1 (human) inhibition in PME1 counter-screen. AID 2174. actives 0.16% (n = 320,000). inhibition, % at 5.9 µM. recombinant LYPLA1, FP-Rh probe fluorescence polarization;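 active means inhibition above the mean of all tested compounds plus 3 SD, set per campaign, cut at about 14% in these data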;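 further: inhibitors block serine hydrolase probe labeling of LYPLA1 so polarization falls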
# p97 inhibitor = blocks human p97 ATPase activity. P55072. recombinant p97 ATPase, Kinase-Glo ATP luminescence, 3 h. inhibition, % at 8 µM. actives 0.42% (n = 220,000); in the data active means inhibition above about 15%
# PREPL inh = human PREPL enzyme inhibition; actives 0.68% (n = 320,000); inhibition, % at 5.96 µM; recombinant PREPL, fluorescence polarization activity-based probe; Q4J6C6; in the data active means inhibition above about 43%
# Hck Nef HTS = inhibitors of human Hck kinase activated by Nef | Recombinant Hck-YEEI plus Nef, Z-Lyte FRET kinase assay | AID 463187 | inhibition, % at 20 µM | actives 0.68% (n = 220,000);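 active means Hck-Nef kinase inhibition above about 50%, limit read from the data; inactive means inhibition below that limit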
# Target sequence (P08631 whole entry, looked up): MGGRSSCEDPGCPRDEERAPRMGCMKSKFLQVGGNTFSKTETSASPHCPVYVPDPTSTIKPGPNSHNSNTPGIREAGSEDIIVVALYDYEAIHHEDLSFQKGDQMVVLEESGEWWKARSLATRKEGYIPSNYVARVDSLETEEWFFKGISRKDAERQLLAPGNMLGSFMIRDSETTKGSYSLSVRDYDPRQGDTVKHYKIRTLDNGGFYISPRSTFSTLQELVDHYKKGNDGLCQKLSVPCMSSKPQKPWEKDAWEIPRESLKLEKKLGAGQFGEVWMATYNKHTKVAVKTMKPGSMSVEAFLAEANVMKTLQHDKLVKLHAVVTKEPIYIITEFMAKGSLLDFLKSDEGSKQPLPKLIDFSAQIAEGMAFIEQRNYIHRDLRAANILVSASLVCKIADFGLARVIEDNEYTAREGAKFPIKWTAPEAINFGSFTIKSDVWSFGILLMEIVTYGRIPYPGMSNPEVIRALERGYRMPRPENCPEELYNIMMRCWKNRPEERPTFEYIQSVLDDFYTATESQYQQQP
# Rin1 Abl conf = confirmation of inhibitors of human Rin1-Abl interaction. inhibition, % at 7.35 µM. shares compounds with Rin1-Abl PPI inh. AID 602124. actives 49% (n = 1,300). TR-FRET Rin1-Abl binding, purified proteins
# GFP quencher = counter-screen for Rin1-Abl inhibitors: GFP fluorescence quenchers. shares compounds with Rin1-Abl PPI inh. inhibitors/quenchers counterscreen. inhibition, % at 6.75 µM. actives 8.5% (n = 1,300);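 further: ABL1-eGFP fusion protein alone without its partner RIN1-SBP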
# GFP quench DR = counter-screen for Rin1-Abl inhibitors: GFP quenchers, dose response. shares compounds with Rin1-Abl PPI inh. GFP fluorescence interference/quenching counterscreen. IC50, µM. 230 tested, under 10 active; call rule not given here;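 further: ABL1-eGFP fusion protein alone without its RIN1 binding partner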
# Hits are given with their value; . = inactive; / = not tested or not shown. A selection: hits, their analogues and other compounds. The true share with any hit is near 1.7%. Unless noted, no stated cut-off is given here; in the data, active means inhibition above about 6.5%; inactive means the rest.
SMILES,LYPLA2 inh,Rin1-Abl PPI inh,LYPLA1 inh,p97 inhibitor,PREPL inh,Hck Nef HTS,Rin1 Abl conf,GFP quencher,others
C[C@@H]1COC(=O)[C@@H](CC(=O)OC(C)(C)C)C/C=C\C[C@@H](CC(=O)N[C@H](CO)Cc2ccccc2)C(=O)N1,/,.,/,/,.,/,/,/,
CCn1c(C)nc2cc(C(=O)N/N=C/c3ccccc3)ccc21,.,.,.,.,.,.,/,/,
CCn1cc(C(=O)NCCCOC)c(=O)c2cc(S(=O)(=O)N3CCC(C)CC3)ccc21,.,.,.,/,.,/,/,/,
CSc1nc(NCCN(C)C)c2sc3nc(-c4ccco4)c4c(c3c2n1)CCC4,/,.,/,/,/,/,/,/,
Oc1ccc(N=Nc2ccc3c(c2)OCCO3)c2cccnc12,.,11.3,.,.,.,.,8.4,8.1,
CC(C)c1ccc2c(c1)CC[C@H]1[C@](C)(CN)CCC[C@]21C,/,.,/,/,/,/,/,/,
Cc1ccc(C(=O)C2CCN(CC(=O)NC3CCCC3)CC2)cc1,.,.,.,/,.,/,/,/,
CCOC(=O)CCCCC(=O)c1[nH]c(=O)[nH]c1CSc1nc2ccccc2[nH]1,.,84,.,.,.,.,88,.,GFP quench DR=.
O=C(c1ccc(Br)cc1)N1CCN(c2ccccn2)CC1,/,.,/,/,/,/,/,/,
CC1=C(C(=O)OC(C)C)C2(O)C(=O)c3ccccc3C2(O)N1 (stereo not given),.,12.7,.,.,.,.,.,.,
COc1cccc(C2(O)CCN(C(=O)c3cccs3)CC2)c1,.,6.7,.,.,.,.,.,.,
C=CCOc1c(Br)cc(/C=C2\SC(=Nc3ccccc3)NC2=O)cc1OC,/,.,/,/,/,/,/,/,
C[C@@H]1O[C@@H](O[C@H]2[C@H](O)[C@@H](O)[C@H](Oc3c(-c4ccc(O)c(O)c4)oc4cc(O)cc(O)c4c3=O)O[C@@H]2CO)[C@H](O)[C@H](O)[C@H]1O,.,11,.,/,.,/,11,.,
COCC(=O)Nc1ccc2c(c1)[C@@H]1C[C@H](CC(=O)NCc3cccc(F)c3)O[C@@H](CO)[C@@H]1O2,/,49.9,/,/,/,/,.,.,
C=CCOc1ccc(/C=N/NC(=O)C(=O)Nc2ccccn2)cc1OC,.,6.5,.,.,.,.,14,.,
N#Cc1ccc(NC(=O)Nc2cccc(C#N)c2)cc1,/,8.0,/,.,/,.,.,.,
C[C@@H]1O[C@@H](OC[C@H]2O[C@@H](Oc3cc(O)c4c(=O)cc(-c5ccc(O)c(O)c5)oc4c3)[C@H](O)[C@@H](O)[C@@H]2O)[C@H](O)[C@H](O)[C@H]1O,/,.,/,/,.,/,/,/,
Cc1ccc(C(=O)OCC(=O)N2CCC(c3ccccc3)=N2)cc1,/,.,/,/,.,/,/,/,
Cc1nc2ccccc2n1S(=O)(=O)c1cc(C(=O)O)ccc1Cl,.,8.3,.,/,.,/,.,.,
CN1OC[C@@H]2CN(C(=O)CCc3ccccc3)[C@H](c3ccccc3Br)C[C@@H]21,/,14,/,/,/,/,12,.,
O=C(NCc1ccccc1)c1ccc(Br)cc1Br,.,.,.,.,.,.,/,/,
CN(C(=O)C(=O)c1cn(CC(=O)N2CCCC2)c2ccccc12)C1CCCCC1,.,.,.,/,.,/,/,/,
CC(C)Cn1c(=O)c2sccc2n2c(CCCC(=O)N3CCC(N4CCCCC4)CC3)nnc12,.,.,.,/,.,/,/,/,
CN(C)/C=C1\C(=O)ON=C1c1ccccc1,.,.,.,.,.,.,/,/,
C=CCOc1ccc(/C=C2\C(=N)N3N=C(S(=O)(=O)CC)SC3=NC2=O)cc1OC,.,.,.,.,.,.,/,/,
SMILES,LYPLA2 inh,Rin1-Abl PPI inh,LYPLA1 inh,p97 inhibitor,PREPL inh,Hck Nef HTS,Rin1 Abl conf,GFP quencher,others
CN1CCN(c2ccc(CNC(=O)C3Cc4c(-c5cccc(F)c5)ccnc4O3)cc2)CC1 (stereo not given),/,6.5,/,/,/,/,.,.,
CCOC(=O)c1c(N2C(=O)Nc3ccccc3N2O)sc2c1CCCCC2,.,.,.,.,.,.,/,/,
Nc1c(Cl)c(Cl)nc(C(=O)OCC(=O)NC2CCCCC2)c1Cl,.,.,.,/,.,/,/,/,
NS(=O)(=O)c1ccc(NC(=O)COC(=O)c2ccc(S(=O)(=O)N3CCOCC3)cc2)cc1,/,.,/,/,.,/,/,/,
COc1ccccc1/C=C1/C(=O)N(c2ccccc2)N=C1C,.,13.2,.,/,.,/,.,.,
O=C1N(Cc2cccnc2)C[C@@H]2C[C@@H](c3ccc4nsnc4c3)N3CCC[C@@]123,.,16,.,.,.,.,16,.,
Cc1cc(S(=O)(=O)N2CCN(C(=O)CCC(=O)N3CCOCC3)CC2)ccc1Br,.,16,.,.,.,.,21,.,GFP quench DR=.
COc1ccccc1NS(=O)(=O)c1ccc(C)c(C(=O)NCc2cccnc2)c1,.,.,.,/,.,/,/,/,
O=C1c2ccccc2-c2onc3ccc(N4CCCC4)c1c23,/,.,/,.,/,.,/,/,
N#Cc1ccccc1OCC(=O)Nc1nnc(C2CC2)s1,.,.,.,/,.,/,/,/,
COc1ccccc1CNc1nc(NCCNC(C)=O)c2sccc2n1,/,18.6,/,/,/,/,15.5,.,
COc1cc2c(C(=O)NCc3ccc(C)o3)cn(CC(C)C)c(=O)c2cc1OC,.,6.9,.,.,.,.,.,.,
O=c1[nH]c2ccccc2n1CCCSCCCn1c(=O)[nH]c2ccccc21,.,8.7,.,.,.,.,14,.,
CCc1ccc(C(=O)Cc2cc3cccc(OC)c3oc2=O)cc1,.,8.5,.,/,.,/,.,.,
COc1cc(NC(=O)c2cc(-c3ccc4c(c3)OCO4)on2)cc(OC)c1OC,.,11.6,.,/,.,/,.,.,
CC(C)(C)c1ccc(-n2ncc3c2CCCC3NC(=O)c2cnccn2)cc1 (stereo not given),.,.,.,/,.,/,/,/,
O=S(=O)(c1c(F)cccc1F)N(CCc1ccc(F)cc1)C[C@@H](O)COCc1ccccc1,/,.,/,/,/,/,/,/,
Cn1c(=O)c2c(nc(CN3CCN(C(=O)c4ccco4)CC3)n2Cc2cccc(Cl)c2)n(C)c1=O,.,7.1,.,.,.,.,.,.,
COc1cc(C(=O)Oc2cccc(Nc3ncnc4ccccc34)c2)cc(OC)c1OC,.,.,.,.,.,.,/,/,
Cc1ccccc1OCC(=O)Nc1ccccc1-c1ccccc1,.,7.0,.,/,.,/,.,.,
O=c1c(-c2ccccc2)coc2c(CN3CCCC3)c(O)ccc12,.,5.9,.,.,.,.,.,.,
COc1ccc(CCNC(=O)COC(=O)c2cncc(Br)c2)cc1OC,/,.,/,/,.,/,/,/,
CCN(C(=O)COC(=O)CCc1ccc(OC)cc1)c1c(N)n(Cc2ccccc2)c(=O)[nH]c1=O,/,.,/,/,/,/,/,/,
CN(CC(=O)Nc1ccc(C#N)cc1)Cc1ccc(Cl)c(Cl)c1,.,6.1,.,.,.,.,.,.,
COC(=O)CSc1nnc(CCc2ccccc2)n1C,.,.,.,/,.,/,/,/,
